High-throughput results: PubChem, National Center for Advancing Translational Sciences (NCATS)
ELG1 genotoxic: qHTS screen for small molecules that induce genotoxicity in human embryonic kidney (HEK293T) cells expressing luciferase-tagged ELG1. AID 504466, 2011. Potency, µM (highest dose often 46 µM), without a hit: top-dose activity change, positive = activation, hits mostly activators. actives 1.3% (n = 330,000). HEK293T ELG1-luciferase reporter, luminescence, 16 h; also: % of control where 0% means no effect; nearly all actives have a fitted effect of over 60% in size
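Step 1: seed 2,000 HEK293T ELG1-luciferase cells per well. Step 2: add compound or DMSO, incubate 16 hr at 37 °C. Step 3: ONE-Glo, 30 min at room temperature, read luminescence.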
ELG1 DNA repair: qHTS screen for small molecules that inhibit ELG1-dependent DNA repair in human embryonic kidney (HEK293T) cells expressing luciferase-tagged ELG1. actives 2.3% (n = 330,000). AID 504467, 2011. Potency, µM (highest dose often 46.1 µM), without a hit: at the top dose activity change, negative = inhibition, usual class: inhibitors. HEK293T ELG1-luciferase reporter, luminescence, 16 h; DNA damage induced by 5-fluorouridine; also: % is scaled to controls: 0 for no effect and ±100 for the full control effect; nearly all actives have a fitted effect of over 55% in size
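DMSO vehicle served as the neutral condition. Each well held 2,000 cells given 5-fluorouridine plus compound; after 16 hr at 37 °C/5% CO2, ONE-Glo was added and luciferase measured 30 min later.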
NPC1 promoter act: qHTS Assay for NPC1 Promoter Activators. actives 2.4% (n = 320,000). AID 485313, 2010. Potency, µM (highest dose often 9.22 µM), for inactives: at the top dose activation, hits mostly activators. Huh7 NPC1 promoter luciferase reporter, 24 h; also: % of control where 0% means no effect; nearly all actives have a fitted effect of over 60% in size
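Luminescence read-out of NPC1 promoter-driven luciferase in stably transfected Huh7 cells; compounds delivered in DMSO and left 24 h at 37C, 5% CO2, qHTS titration format.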
FLuc counter: qHTS profiling assay for firefly luciferase inhibitor/activator using purifed enzyme and Km concentrations of substrates (counterscreen for miR-21 project); Potency, µM (titrated, usually from 57.5 µM), inactives show top-dose activity change, negative = inhibition, usual class: inhibitors; AID 588342, 2011; purified FLuc, Km substrates, luminescence inhibition; actives 6.9% (n = 360,000);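 also: plate controls were vehicle for no effect and reference inhibitor for full effect; nearly all actives have a fitted effect of over 55% in size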
Target sequence (P08659 whole entry, looked up): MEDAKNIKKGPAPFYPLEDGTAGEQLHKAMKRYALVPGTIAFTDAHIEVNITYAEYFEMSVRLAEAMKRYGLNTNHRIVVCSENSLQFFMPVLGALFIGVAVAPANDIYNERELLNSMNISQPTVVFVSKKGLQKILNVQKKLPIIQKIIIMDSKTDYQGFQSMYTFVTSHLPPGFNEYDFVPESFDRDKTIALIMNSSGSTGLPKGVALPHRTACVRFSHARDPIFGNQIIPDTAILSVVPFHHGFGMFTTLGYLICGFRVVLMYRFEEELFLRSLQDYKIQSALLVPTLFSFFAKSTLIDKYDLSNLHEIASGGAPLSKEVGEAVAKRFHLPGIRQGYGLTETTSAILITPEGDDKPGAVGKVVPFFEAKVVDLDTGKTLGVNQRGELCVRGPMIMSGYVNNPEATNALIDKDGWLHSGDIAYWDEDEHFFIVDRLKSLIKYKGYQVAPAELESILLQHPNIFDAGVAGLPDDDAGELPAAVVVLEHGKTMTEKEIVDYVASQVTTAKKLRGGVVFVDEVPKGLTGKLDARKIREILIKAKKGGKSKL
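Purified P. pyralis luciferase, 10 nM final, with Km-level 10 uM D-luciferin and 10 uM ATP in 50 mM Tris acetate pH 7.5, 10 mM Mg acetate, 0.01% Tween-20, 0.05% BSA; 6-point qHTS titration about 60 µM downward; luminescence read.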
Rab9 prom act: qHTS Assay for Rab9 Promoter Activators; Huh7 Rab9 promoter-luciferase reporter, luminescence, 24 h; Potency, µM (titrated, usually from 9.22 µM), for inactives: at the highest dose activation, negative = inhibition, usual class: activators; actives 2.8% (n = 320,000); AID 485297, 2010; also: % of control where 0% means no effect; nearly all actives have a fitted effect of over 60% in size
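Huh7 reporter line, Rab9 promoter upstream of luciferase. Compound exposure 24 h at 37 °C in reduced-serum medium with 10% FBS. Read-out: luminescence.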
SMN2 splice enh: qHTS Assay for Enhancers of SMN2 Splice Variant Expression; HEK293 SMN2-luciferase splicing reporter, luminescence, 30-36 h; Potency, µM (highest dose often 46.1 µM), for inactives: at the top dose activity change, positive = activation, most hits filed as activators; actives 2.8% (n = 210,000); AID 1458, 2008; also: % of control where 0% means no effect; nearly all actives have a fitted effect of over 55% in size
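qHTS luciferase splicing reporter: luminescence rises when SMN2 exon 7 is included in transfected HEK293 cells. Compound exposure lasted 30-36 h at 37C, with 4.5 mM final sodium butyrate as control, followed by a ONE-Glo read.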
* = called active by the depositor; ? = inconclusive; nt = not tested or not shown. This is a sample that favours compounds with a hit; in the whole collection about 9.2% have one here. Calls follow the shape of the dose curve; as a rule, active = well fitted curve in the direction sought with a large enough effect; inconclusive = small, poorly fitted or top-dose-only effect, or another doubt; inactive = no such curve, though single readings can be large; an effect the other way counts as inactive or inconclusive. Potency is read from the fitted curve at half-maximal effect.

SMILES	ELG1 genotoxic	ELG1 DNA repair	NPC1 promoter act	FLuc counter	Rab9 prom act	SMN2 splice enh
CCOC(=O)C(C(=O)Nc1nc2ccccc2s1)C1CCCCC1 (stereo not given)	-1%	-5%	4%	-1%	2%	-20%
C/C(=N/OC(=O)c1ccc(F)cc1)c1ccc(C)cc1	1%	?	1%	0.67µM*	-8%	-6%
Cc1ccccc1OCCCn1c(CO)nc2ccccc21	-6%	0%	1%	15µM*	5%	4%
CCOC(=O)CNC(=O)CSc1nc2c(C)cccc2cc1CC	-1%	0%	-5%	?	-5%	0%
COc1ccc(CNC(=O)c2cc(C)nn2-c2ccccc2)cc1	1%	0%	-2%	1%	-2%	nt
S=C(NCC1CCCO1)NC1CC1 (stereo not given)	3%	5%	5%	4%	-1%	-1%
Cc1cc(C)c2c(N)c(C(=O)Nc3cccc(C)c3C)sc2n1	5%	-29%	-6%	0%	-3%	nt
CC(Cc1ccsc1)NC(=O)CCc1nnc(COc2ccccc2)o1 (stereo not given)	4%	23%	-2%	-9%	-6%	nt
CCC1(CC)NC(=O)N(CC(=O)N2N=C(c3ccc(Cl)cc3)CC2c2ccco2)C1=O (stereo not given)	-2%	?	-23%	3%	-3%	-2%
COc1ccc(-n2ccn(Cc3ccccc3Cl)c(=O)c2=O)cc1OC	nt	nt	nt	-1%	nt	nt
CC(=O)Nc1ccc(/C=C2/Sc3ccccc3C2=O)cc1	?	?	-1%	0.76µM*	-8%	26%
COc1ccc(C(=O)n2c(N)nc3ccccc32)cc1OC	?	?	2.8µM*	19µM*	2.5µM*	nt
Cc1ccc(-c2cc(C(=O)NC3=NCCS3)c3ccccc3n2)cc1C	11%	?	1%	0.85µM*	7%	14µM*
CC(=O)Nc1cccc(C(=O)N2CCC(n3nccc3NC(=O)CC(C)C)CC2)c1	-4%	22%	0%	4%	-2%	nt
CC1CC[C@@]2(OC1)OC1CC3C4CC[C@H]5CC(O)CC[C@@]5(C)C4CC[C@]3(C)C1C2C (stereo not given in full)	nt	nt	nt	nt	nt	-2%
Cc1cc(C(=O)Nc2ccc(S(=O)(=O)N3CCCC3)cc2)no1	4%	1%	-3%	4%	-2%	2%
COc1cc(NC(=O)c2cc([N+](=O)[O-])ccc2NC(=O)CNC2CCCCC2)cc(OC)c1	-22%	21µM*	-3%	2%	-4%	nt
CCN1C(=O)[C@@H]2[C@@H](c3ccc(-c4ccc(F)cc4)cc3)N3CCCC[C@@]3(C(=O)OC)[C@@H]2C1=O	-4%	?	-7%	2%	-3%	nt
COc1ccc(C2CC(c3ccc(Cl)cc3)=NN2c2ccc(S(N)(=O)=O)cc2)cc1 (stereo not given)	-8%	0%	nt	nt	nt	nt
CC(=O)OCC1OC(n2cnc3c(=O)[nH]cnc32)C(OC(C)=O)C1OC(C)=O (stereo not given)	nt	nt	nt	nt	nt	-2%
COc1ccc(SCC(=O)c2cc(C)c(OC(=S)N(C)C)c(C)c2)cc1	15%	-14%	27%	17µM*	?	-12%
CC(C)(C)c1ccc(C(=O)NNC(=S)NC(=O)c2cccnc2)cc1	-1%	?	3%	19µM*	4%	nt
O=C(N/N=C/c1ccc(Br)s1)c1ccc([N+](=O)[O-])cc1	-7%	5.8µM*	-22%	-2%	-25%	-29%
CCOC(=O)CNc1c(-c2ccccc2)nc2ccc(Cl)cn12	9%	?	28%	9.5µM*	23%	0%
Fc1ccccc1-c1nc2ccccc2[nH]1	?	?	3.5µM*	9.5µM*	1.8µM*	nt
